From PubChem BioAssay come the findings set out here.

Activity calls are given as the source filed them. Unless noted, how the calls were made is not given here.

Experiment [1] can be described thus: HepG2 liver cancer cell viability effects, profiling panel, resazurin fluorescence, 24 h, PK04 Diversity Set (AID 1172). Further: test concentration not given here. The conditions noted are these: higher = more signal.
A short description of experiment [2]: basal S. cerevisiae growth modulation, no modifier, primary screen, OD600, strain BY4716, 24 h, basal condition (AID 1173). The conditions noted are these: OD600, 24 h, higher = more signal, called active from +8 up or from −8 down.
Experiment [3] can be described thus: MM1S myeloma cell viability, profiling panel, resazurin fluorescence, basal, 24 h, PK04 Diversity Set (AID 1174).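 Further: MM1S multiple myeloma cell line; test concentration not given here.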 The conditions noted are these: higher = more signal, called active from +8 up or from −8 down. On the technique in general: The colour change of resazurin is a common sign of viable cells or microbes.
Experiment [4] addresses Dihydroorotate dehydrogenase (quinone), mitochondrial (Plasmodium falciparum (isolate 3D7)) (UniProt Q08210). Kind of experiment: PfDHODH enzyme inhibitors, primary screen, biochemical, C-terminal His tag, absorbance 600 nm (AID 1175).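 Further: recombinant parasite enzyme with a five histidine tag at its C terminus; test concentration not given here.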 The conditions noted are these: DCIP absorbance 600 nm, higher = more signal, called active from +8 up or from −8 down.
Experiment [5] in a line: P. aeruginosa biofilm formation inhibitors, primary screen, strain PAO1, LB-PBS medium, absorbance 600 nm (AID 1176). Further: test concentration not given here. The conditions noted are these: P. aeruginosa PAO1 growth/biofilm, A600, 12 h; higher = more signal.
The nature of experiment [6]: S. cerevisiae RM11-1a growth modifiers, primary screen, strain RM11-1a, OD600, basal, 24 h (AID 1177).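 Further: cultures grown under basal conditions with no added stressor; test concentration not given here.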 The conditions noted are these: OD600, 24 h, higher = more signal, called active from +8 up or from −8 down.
The nature of experiment [7]: E. coli acrAB mutant growth effects, primary screen, E. coli filamentation inducers, strain DRC39, OD650, 24 h (AID 1178).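 Further: growth measured as culture turbidity by optical density at 650 nm; test concentration not given here.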 The conditions noted are these: higher = more signal, called active from +8 up or from −8 down.
Experiment [8] can be described thus: E. coli acrAB mutant growth effects, primary screen, E. coli filamentation inducers, strain DRC39, OD650, 48 h (AID 1179).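 Further: screen aims at cell division blockers that make cells filament.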 The conditions noted are these: E. coli DRC39 delta-acrAB growth, higher = more signal, called active from +8 up or from −8 down.
Experiment [9] can be described thus: RPMI8226 myeloma cell viability, profiling panel, resazurin fluorescence, basal, 24 h, PK04 Diversity Set (AID 1180).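 Further: RPMI8826 multiple myeloma cell line at 5000 cells per well; test concentration not given here.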 The conditions noted are these: higher = more signal.
The target of experiment [10] is E3 ubiquitin-protein ligase XIAP (Homo sapiens) (UniProt P98170). As to the kind of experiment: XIAP binders, primary screen, biophysical, small-molecule microarray, fluorescence 635 nm (AID 1181).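 Further: score merges 667 nm emission and signal to noise over triplicate slides.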 The conditions noted are these: small-molecule microarray binding, higher = more signal.
E3 ubiquitin-protein ligase XIAP (Homo sapiens), sequence (P98170 whole entry, looked up): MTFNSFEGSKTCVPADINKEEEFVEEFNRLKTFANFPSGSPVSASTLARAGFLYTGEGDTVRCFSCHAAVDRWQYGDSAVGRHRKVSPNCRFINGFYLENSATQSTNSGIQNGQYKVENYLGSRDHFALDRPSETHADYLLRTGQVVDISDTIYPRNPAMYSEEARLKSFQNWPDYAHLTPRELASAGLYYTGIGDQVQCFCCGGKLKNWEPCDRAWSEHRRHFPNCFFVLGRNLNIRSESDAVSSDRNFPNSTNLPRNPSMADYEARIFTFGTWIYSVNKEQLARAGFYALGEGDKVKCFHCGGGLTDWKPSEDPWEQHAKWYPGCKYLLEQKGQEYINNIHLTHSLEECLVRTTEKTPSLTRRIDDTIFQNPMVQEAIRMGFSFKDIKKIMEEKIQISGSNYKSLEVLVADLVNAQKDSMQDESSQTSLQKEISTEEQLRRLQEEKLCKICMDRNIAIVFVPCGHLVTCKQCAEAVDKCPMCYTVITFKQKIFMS

Dihydroorotate dehydrogenase (quinone), mitochondrial (Plasmodium falciparum (isolate 3D7)), sequence (Q08210 whole entry, looked up): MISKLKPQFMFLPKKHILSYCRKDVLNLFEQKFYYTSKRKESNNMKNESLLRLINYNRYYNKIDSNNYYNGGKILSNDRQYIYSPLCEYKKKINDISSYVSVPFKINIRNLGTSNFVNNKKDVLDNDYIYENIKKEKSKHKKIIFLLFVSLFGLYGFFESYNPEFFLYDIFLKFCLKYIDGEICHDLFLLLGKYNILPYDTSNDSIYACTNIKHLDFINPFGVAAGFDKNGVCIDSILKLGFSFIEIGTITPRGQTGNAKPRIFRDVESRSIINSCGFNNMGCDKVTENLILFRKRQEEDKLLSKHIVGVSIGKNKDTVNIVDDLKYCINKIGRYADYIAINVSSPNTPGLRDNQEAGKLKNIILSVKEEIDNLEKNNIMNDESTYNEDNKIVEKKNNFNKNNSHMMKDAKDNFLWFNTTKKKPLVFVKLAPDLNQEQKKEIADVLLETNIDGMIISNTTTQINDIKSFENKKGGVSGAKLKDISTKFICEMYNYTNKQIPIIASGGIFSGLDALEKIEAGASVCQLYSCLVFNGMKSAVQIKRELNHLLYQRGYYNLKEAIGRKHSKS

With `O=C1[C@H]2[C@H]3[C@H](O)[C@H](O)CC(=NOC[C@@H](O)COCc4ccco4)[C@@H]3CC[C@H]2C(=O)N1C1CCCCC1`, the z-score in experiment [1] is -0.31; in experiment [2], 0.446 (inactive); in experiment [3], -0.226 (inactive); in experiment [5] it was 0.0457 (inactive); in experiment [6], 0.153 (inactive); in experiment [7] it was 0.326 (inactive). Further, the z-score is 0.132 (inactive) in [8] and -0.415 in experiment [9]. Moreover, the results for the composite z-score in [4] and in [10] were -0.308 (inactive) and -0.28, respectively.

Turning to `CCOC(=O)[C@H](CC(C)C)NC(=O)CCC1CC(OC(=O)NCCc2ccc(F)cc2)CC2(CCCC(COC(=O)NCc3cccc(C(F)(F)F)c3)O2)O1` (stereo not given in full), the z-score is 0.0989 in experiment [1]; 0.924 (inactive) in experiment [2]; 0.0492 (inactive) in experiment [3]; 0.672 (inactive) in experiment [5]; 0.924 (inactive) in experiment [6]; 0.687 (inactive) in experiment [7]. The results for the z-score in experiment [8] and in experiment [9] were 0.0609 (inactive) and 0.15, respectively. Moreover, the composite z-score is 0.324 (inactive) in [4] and -0.383 in [10].

Regarding `C#CCCCON=C1[C@H]2CCn3c(=O)n([C@@H](CC)c4ccccc4)c(=O)n3[C@H]2[C@H](O)[C@@H]2O[C@H]12`, the z-score was -0.14 in experiment [1]; -0.971 (inactive) in [2]; -0.813 (inactive) in [3]; -0.531 (inactive) in [5]; -0.771 (inactive) in [6]; -0.529 (inactive) in experiment [7]. The z-score is -0.567 (inactive) in experiment [8] and -0.751 in experiment [9]. For the same compound, the composite z-score in [4] is 0.147 (inactive); in experiment [10], -0.181.

Take `COc1ccc(COC(=O)NN=C2C[C@@H](O)[C@@H](O)[C@@H]3[C@@H]4C(=O)N([C@@H](C)c5ccccc5)C(=O)[C@@H]4CC[C@@H]23)cc1`: the z-score is -0.295 in experiment [1]; 0.501 (inactive) in experiment [2]; -0.525 (inactive) in [3]; -0.0363 (inactive) in experiment [5]; -0.887 (inactive) in experiment [6]; 0.0247 (inactive) in experiment [7]. The z-score in [8] is 0.528 (inactive); in [9] it was -0.521. The composite z-score is -0.194 (inactive) in [4] and -0.126 in experiment [10].

As to `C[C@@H](c1ccccc1)N1C(=O)[C@H]2[C@H]3[C@H](O)[C@H](O)CC(=NNC(=O)OCc4ccccc4)[C@@H]3CC[C@H]2C1=O`, the z-score in [1] is -0.289; in experiment [2], 0.862 (inactive); in experiment [3], -0.465 (inactive); in experiment [5], -0.155 (inactive); in experiment [6] it was -0.396 (inactive); in experiment [7], 0.288 (inactive). The z-score was 0.476 (inactive) in experiment [8] and -0.158 in experiment [9]. Further, the composite z-score was -0.594 (inactive) in experiment [4] and -0.0749 in experiment [10].

As to `CC(C)=NOC[C@@H](O)[C@H]1O[C@@H]2OC(C)(C)O[C@@H]2[C@H]1O`, the z-score in [1] was -0.831; in experiment [2], -0.0545 (inactive); in experiment [3], -0.369 (inactive); in experiment [5] it was -0.443 (inactive); in [6], 0.0762 (inactive); in [7] it was 0.757 (inactive). The values for the z-score in experiment [8] and in experiment [9] were 0.704 (inactive) and -0.686, respectively. For the same compound, the composite z-score in [4] is 0.759 (inactive); in experiment [10], -0.389.

In the case of `CCOC(=O)CCN1C(=O)[C@H]2[C@@H]3C(=CC[C@H]2C1=O)C(=O)[C@H]1O[C@H]1[C@H]3O`, the z-score in experiment [1] was -0.423; in experiment [2], -0.894 (inactive); in [3] it was -5.48 (inactive); in experiment [5] it was 0.0335 (inactive); in experiment [6], -0.548 (inactive); in experiment [7] it was -0.254 (inactive). The z-score in [8] was 0.322 (inactive); in experiment [9] it was -2.2. Also, the composite z-score in experiment [4] was -0.369 (inactive); in experiment [10] it was -0.0812.

Take `COc1cccc([C@H]2Oc3ccc(OC)cc3C(=NOCC[C@@H]3C=C[C@H](OC(C)=O)[C@@H](COC(C)=O)O3)[C@@H]2O)c1`: the z-score in [1] is -0.76; in experiment [2], 0.813 (inactive); in experiment [3], -0.698 (inactive); in experiment [5], 0.0767 (inactive); in experiment [6] it was 0.614 (inactive); in [7], 0.688 (inactive). Moreover, the z-score in experiment [8] is -0.53 (inactive); in experiment [9] it was -0.583. Moreover, the composite z-score in experiment [4] was 0.472 (inactive); in experiment [10], 0.0123.

On to `COC(=O)CC=C[C@@H](C)[C@@H](C=NOC[C@@H](C)[C@H](OCc1ccccc1)C(C)C)NS(=O)(=O)c1ccc(C)cc1`, for which the z-score in experiment [1] was -1; in experiment [2] it was -0.0668 (inactive); in experiment [3], -0.562 (inactive); in experiment [5], -0.291 (inactive); in experiment [6], 0.391 (inactive); in [7] it was -0.247 (inactive). Besides, the z-score is -1.18 (inactive) in experiment [8] and 0.0833 in experiment [9]. The composite z-score is 1.07 (inactive) in experiment [4] and -0.0844 in experiment [10].

In the case of `CC(C)CN1CCc2nc(-c3ccccc3)c3c(c2C1)CO[C@@H](C)C3`, the z-score was -0.622 in experiment [1]; -1.33 (inactive) in experiment [2]; 1.21 (inactive) in [3]; -0.588 (inactive) in [5]; 0.697 (inactive) in experiment [6]; -0.838 (inactive) in experiment [7]. For the same compound, the z-score in experiment [8] is -0.0811 (inactive); in experiment [9], 0.829. Moreover, the composite z-score in [4] is 0.638 (inactive); in experiment [10] it was -0.22.

In the case of `CCOC(=O)NN=C1C[C@@H](O)[C@@H](O)[C@@H]2[C@@H]3C(=O)N(c4ccc(F)cc4F)C(=O)[C@@H]3CC[C@H]12`, the z-score was 0.99 in experiment [1]; -0.468 (inactive) in [2]; 1.44 (inactive) in experiment [3]; 0.614 (inactive) in experiment [5]; -0.738 (inactive) in experiment [6]; 0.284 (inactive) in experiment [7]. Also, the z-score in experiment [8] is 0.498 (inactive); in [9], 0.241. The composite z-score in experiment [4] is -2.51 (inactive); in experiment [10] it was -0.176.

Turning to `CCN1C(=O)[C@H]2[C@H]3[C@H](O)[C@H](O)CC(=NO[C@@H]4O[C@H](COC(C)=O)[C@@H](OC(C)=O)[C@H](OC(C)=O)[C@H]4OC(C)=O)[C@@H]3CC[C@H]2C1=O`, the z-score in experiment [1] is -1.15; in experiment [2], 0.902 (inactive); in experiment [3] it was -0.974 (inactive); in experiment [5] it was -0.136 (inactive); in experiment [6], 0.164 (inactive); in [7], 1.22 (inactive). Besides, the z-score is 1.44 (inactive) in experiment [8] and -1.03 in experiment [9]. The results for the composite z-score in [4] and in experiment [10] were -0.0673 (inactive) and 1.92, respectively.

`COC(=O)CC=C[C@@H](C)[C@@H](C=NOC(C)CN1CCCCc2nc(C)c(C)cc21)OC` (stereo not given in full): the z-score in experiment [1] is -0.264; in experiment [2], -0.927 (inactive); in experiment [3], 0.0144 (inactive); in experiment [5], -0.0417 (inactive); in experiment [6], -0.46 (inactive); in experiment [7], 0.324 (inactive). The results for the z-score in [8] and in experiment [9] were 0.257 (inactive) and -0.0511, respectively. In addition, the composite z-score is 0.244 (inactive) in experiment [4] and -0.459 in experiment [10].

For `COC(=O)[C@H](C)NC(=O)CCC1CC(OC(=O)NCc2ccc3c(c2)OCO3)CC2(CCCC(COC(=O)NCCC(C)C)O2)O1` (stereo not given in full), the z-score in [1] is 0.506; in experiment [2], -0.43 (inactive); in [3] it was -0.274 (inactive); in [5] it was -0.294 (inactive); in experiment [6], -0.774 (inactive); in experiment [7], 0.909 (inactive). For the same compound, the values for the z-score in [8] and in [9] were -0.804 (inactive) and 0.0961, respectively. Moreover, the composite z-score in experiment [4] was -0.558 (inactive); in experiment [10], 0.0245.

Consider `C[C@H]1CC[C@H]2C(=O)OC(COc3ccc(C(C)(C)C)cc3)CN2[C@@H]1c1ccc(Br)cc1` (stereo not given in full), for which the z-score in [1] is 0.272; in experiment [2], -4.88 (inactive); in experiment [3], 0.283 (inactive); in experiment [5], 1.18 (inactive); in experiment [6], -0.249 (inactive); in [7] it was 1.22 (inactive). Also, the z-score in [8] is 0.662 (inactive); in experiment [9] it was -0.317. Also, the composite z-score in [4] is -0.673 (inactive); in [10], -0.173.
